Shown is part of a subset that was picked to be rich in hits.
Dicer processing – human Dicer pre-microRNA cleavage inhibition; Q9UPY3; cat-ELCCA pre-miR-21 Dicer processing, chemiluminescence; active compounds read high; z-score at 25 µM; 47,000 tested, 6% active; AID 1347074; in the data active = z-score above about 3, passing the limit was not always enough;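 also: plate controls were vehicle for no effect and no enzyme for full effect; higher signal means more uncleaved substrate so more Dicer inhibition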
Target sequence (Q9UPY3 whole entry, looked up): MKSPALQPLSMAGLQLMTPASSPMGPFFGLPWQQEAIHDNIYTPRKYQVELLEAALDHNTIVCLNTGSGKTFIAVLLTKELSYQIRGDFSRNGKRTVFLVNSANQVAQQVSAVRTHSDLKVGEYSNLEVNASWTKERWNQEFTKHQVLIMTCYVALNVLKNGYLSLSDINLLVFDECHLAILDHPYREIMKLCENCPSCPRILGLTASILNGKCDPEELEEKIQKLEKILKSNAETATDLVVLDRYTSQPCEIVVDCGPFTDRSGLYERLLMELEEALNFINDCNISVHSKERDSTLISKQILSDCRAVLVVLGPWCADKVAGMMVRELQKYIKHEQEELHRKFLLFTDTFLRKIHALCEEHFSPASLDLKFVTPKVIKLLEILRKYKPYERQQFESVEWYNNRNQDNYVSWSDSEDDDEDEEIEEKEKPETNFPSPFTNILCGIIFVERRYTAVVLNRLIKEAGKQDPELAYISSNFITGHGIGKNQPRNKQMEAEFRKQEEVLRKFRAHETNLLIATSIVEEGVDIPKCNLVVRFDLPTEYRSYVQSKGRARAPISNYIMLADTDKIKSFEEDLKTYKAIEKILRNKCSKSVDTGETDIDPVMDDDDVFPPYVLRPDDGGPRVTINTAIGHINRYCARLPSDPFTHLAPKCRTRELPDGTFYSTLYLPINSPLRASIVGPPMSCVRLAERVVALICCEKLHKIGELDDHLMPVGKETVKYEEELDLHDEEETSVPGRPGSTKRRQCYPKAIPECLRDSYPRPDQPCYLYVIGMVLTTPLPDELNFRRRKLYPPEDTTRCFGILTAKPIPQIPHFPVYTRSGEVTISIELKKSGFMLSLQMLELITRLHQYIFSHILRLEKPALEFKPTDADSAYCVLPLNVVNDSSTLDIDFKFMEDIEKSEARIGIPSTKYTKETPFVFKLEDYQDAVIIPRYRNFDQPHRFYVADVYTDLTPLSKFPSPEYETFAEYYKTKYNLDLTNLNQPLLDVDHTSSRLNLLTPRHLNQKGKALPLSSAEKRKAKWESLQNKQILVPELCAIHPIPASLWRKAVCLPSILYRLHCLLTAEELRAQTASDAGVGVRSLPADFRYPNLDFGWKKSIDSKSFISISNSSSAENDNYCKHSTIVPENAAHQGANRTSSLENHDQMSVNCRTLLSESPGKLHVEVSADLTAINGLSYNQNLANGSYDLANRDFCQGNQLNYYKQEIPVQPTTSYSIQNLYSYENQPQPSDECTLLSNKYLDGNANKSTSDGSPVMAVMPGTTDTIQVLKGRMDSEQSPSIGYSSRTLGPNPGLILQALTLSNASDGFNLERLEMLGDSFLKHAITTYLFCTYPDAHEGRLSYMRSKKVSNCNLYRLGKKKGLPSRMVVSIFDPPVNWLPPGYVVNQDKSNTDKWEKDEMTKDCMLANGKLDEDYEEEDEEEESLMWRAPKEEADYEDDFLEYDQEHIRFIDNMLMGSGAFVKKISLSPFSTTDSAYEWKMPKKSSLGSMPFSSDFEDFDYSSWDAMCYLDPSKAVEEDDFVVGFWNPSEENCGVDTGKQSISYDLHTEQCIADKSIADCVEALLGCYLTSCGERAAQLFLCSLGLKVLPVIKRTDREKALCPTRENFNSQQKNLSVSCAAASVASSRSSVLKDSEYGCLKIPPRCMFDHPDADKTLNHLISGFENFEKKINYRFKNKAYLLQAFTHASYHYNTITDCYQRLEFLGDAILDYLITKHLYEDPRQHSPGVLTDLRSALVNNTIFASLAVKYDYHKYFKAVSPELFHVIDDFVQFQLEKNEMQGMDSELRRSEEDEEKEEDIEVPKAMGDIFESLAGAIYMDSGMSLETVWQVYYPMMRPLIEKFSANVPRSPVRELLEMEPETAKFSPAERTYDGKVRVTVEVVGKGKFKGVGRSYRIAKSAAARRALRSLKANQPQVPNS
Starred values were filed as active, the others as inactive.

CCCCCC[C@H]1C(=O)O[C@H](C)C(NC(=O)c2cccc(NC=O)c2O)C(=O)O[C@@H](C)[C@@H]1OC(=O)CC(C)C (stereo partly drawn) was read as Dicer processing 1.9.
For COc1ccccc1C1CCN(c2ccc([N+](=O)[O-])c(C(F)(F)F)c2)CC1 the results were Dicer processing 0.23.
C#CCSc1nc2ccccc2c(=O)n1-c1ccccc1OC was read as Dicer processing 0.57.
`C=C1CC2(C)C(=CC1=O)CCC1C2CCC2(C)C1CC[C@]2(C)OC(C)=O` (stereo partly drawn) gave Dicer processing -1.4.
COc1ccc2c(CCN)c[nH]c2c1 was read as Dicer processing -0.58.
For Cc1nc(Cc2c(Cl)cccc2Cl)nc(OC(=O)N(C)C)c1Cl the results were Dicer processing -0.81.
NC(N)=N/N=C/c1ccc(/C=N/N=C(N)N)cc1 was read as Dicer processing -1.9.
`Cc1c(CCN)c2cccc3c2n1CCC3` gave Dicer processing 3.5*.
`CC(C)(C)OC(=O)NC1[C@H]2CNC[C@@H]12` (stereo partly drawn) gave Dicer processing -0.95.
`CCc1c(C(=O)OC)c2cc(O)ccc2n1Cc1ccccc1` gave Dicer processing -0.36.
For CCOC(=O)c1c(C)n(C2CC2)c2ccc(O)cc12 the results were Dicer processing 3.3*.
CCCN1CCc2cc(O)cc3c2[C@H]1Cc1ccc(O)c(O)c1-3 was read as Dicer processing 4.5*.
For Cc1ccc(CNCCc2ccc3c(c2)OCO3)cc1 the results were Dicer processing -1.6.
For C=CCC1(CC(C)C)C(=O)NC(=O)NC1=O the results were Dicer processing 0.12.
`CC1(C)CC(CCNCc2ccccc2F)(c2ccccc2)CCO1` (stereo not drawn) gave Dicer processing 2.
Screening Cc1cccc(C)c1NC1=NC(C)(C)CS1 returned Dicer processing -4.6.
For COc1ccc(OC(=O)N(C)C)c(CN(C)C)c1 the results were Dicer processing 1.1.
CN(C)C(=O)Oc1nc(-c2ccc(Cl)cc2)cs1 was read as Dicer processing -1.4.
Screening COc1cc(CNCCc2ccc(OC)c(OC)c2)cc(OC)c1 returned Dicer processing -0.33.
For Oc1ccc(C2(c3ccc(O)cc3)CCCCC2)cc1 the results were Dicer processing 3.1*.
`CC(C)(C)CC(=O)NC1CCSC1=O` (stereo not drawn) gave Dicer processing -0.25.
`COc1ccccc1CCNCc1ccc2c(c1)OCO2` gave Dicer processing 3.3*.
Cc1nc(-c2ccc3c(c2)C(C)(C)CCC3(C)C)cs1 was read as Dicer processing -1.
Screening O=S(=O)(c1ccc(O)cc1)c1ccc(O)cc1 returned Dicer processing 3.5*.
Screening CCOc1ccc(/C=C(\C)[N+](=O)[O-])cc1OC returned Dicer processing -0.39.
`C=CCOc1ccc(C2SCC(=O)Nc3c2c(=O)[nH]n3C(C)CC)cc1` (stereo not drawn) gave Dicer processing 0.31.
`C[C@H](N)[C@H](O)c1ccc(O)c(O)c1` gave Dicer processing 5.6.
For Cc1nc2ccccc2c(=O)n1-c1ccccc1 the results were Dicer processing -1.2.
Screening CCCCCCn1c(N)c(C(=O)OCC)c2nc3ccccc3nc21 returned Dicer processing -2.6.
`CNc1ccc(Br)cc1C(=O)c1ccccc1Cl` gave Dicer processing -1.3.
For NNC(=O)c1ccc(O)cc1 the results were Dicer processing 3.7*.
For Cc1cc(CN(C)C)c(OC(=O)N(C)C)cc1C the results were Dicer processing 0.46.
`Cc1cc(=O)oc2cc(OC(=O)N(C)C)c(Cl)cc12` gave Dicer processing 3.6*.
CCCC(C)C1(CC)C(=O)NC(=O)NC1=O (stereo not drawn) was read as Dicer processing 3.7*.
Screening CC12CCC3C(CC[C@@]4(C)CC(=O)CCC34CO)C1CCC2=O (stereo partly drawn) returned Dicer processing -1.6.
COc1ccc(Oc2c(C)oc3cc(OC(=O)N(C)C)ccc3c2=O)cc1 was read as Dicer processing 0.84.
CCOc1ccccc1NC1=NCCS1 was read as Dicer processing 1.
COc1ccc(OC)c(C(O)C(C)N)c1 (stereo not drawn) was read as Dicer processing 0.13.
Screening NCC(=O)c1ccc(Cl)cc1 returned Dicer processing 0.75.
CN1CCc2cc(O)cc3c2[C@H]1Cc1ccc(O)c(O)c1-3 was read as Dicer processing -0.43.
For O=S(=O)(c1ccc(Cl)cc1Cl)N1CCCC1c1cccnc1 (stereo not drawn) the results were Dicer processing -0.7.
NCCc1ccc(O)cc1 was read as Dicer processing -1.2.
`Cc1cc(N2CCNCC2)n2ncnc2n1` gave Dicer processing 0.08.
For CC12CCC3C(CC4OCC35CCC(O)C[C@]45Br)C1CCC2OC(=O)c1ccccc1 (stereo partly drawn) the results were Dicer processing -1.1.
For O=C1C(=Cc2ccc(Cl)c(Cl)c2)N2CCC1CC2 the results were Dicer processing 0.52.
CN1CC[C@@]2(C)c3cc(O)ccc3N(C)[C@H]12 was read as Dicer processing -0.2.
For COc1cccc(CNC2CN3CCC2CC3)c1 (stereo not drawn) the results were Dicer processing -2.3.
Screening COc1ccc(O)c(C(C)(C)C)c1 returned Dicer processing 3.8*.
Cc1cccc(NC(c2ccc(N(C)C)cc2)c2ccc3ccc(C)nc3c2O)n1 (stereo not drawn) was read as Dicer processing 2.
Screening CCCn1c(C)c(C(=O)OCC)c2cc(O)ccc21 returned Dicer processing 6.8*.
CC12CN3CC(C)(CN(C1)C3c1cccnc1)C2=O (stereo not drawn) was read as Dicer processing -0.99.
CN(C)C(=O)Oc1nnc(SCc2ccc(Cl)cc2Cl)n1-c1cccc(Cl)c1 was read as Dicer processing 0.42.
Screening Cc1c(C)c(C)c(CCN)c(C)c1C returned Dicer processing -0.29.
Screening CCc1cc2c(cc1-c1csc(N=C(N)N)n1)C(C)(C)CCC2(C)C returned Dicer processing -2.2.
`O=C(c1ccco1)c1cn(Cc2ccc(Br)cc2)c2ccccc12` gave Dicer processing -0.67.
For CC(=O)OC1C[C@@H]2CCC3C4CCC(OC(C)=O)C4(C)CCC3C2(C)C/C1=C\c1ccccc1 (stereo partly drawn) the results were Dicer processing -0.32.
For C=CC1CC2CCN1C(C(=O)c1ccnc3ccc(OC)cc13)C2 (stereo not drawn) the results were Dicer processing -1.1.
CN(CCC#N)c1ccc(C=C2C(=O)NC(=S)NC2=O)cc1 was read as Dicer processing -1.4.
CN(C)C(=O)Oc1ccc(Br)cc1C(=O)Nc1ccc(F)cc1 was read as Dicer processing 4.4*.
For COc1cccc(-n2c(/C=C/c3ccc([N+](=O)[O-])o3)nc3ccccc3c2=O)c1 the results were Dicer processing 1.7.
CC(N)[C@H](O)c1ccc(O)c(O)c1 (stereo partly drawn) was read as Dicer processing 4.1*.
Screening O=C(N1CCc2ccccc2C1)C(Cl)(Cl)Cl returned Dicer processing 0.11.
O=C1CC(c2cccnc2)Nc2ccc3ccccc3c21 (stereo not drawn) was read as Dicer processing 3.5*.
Screening Nc1c(C(=O)NCc2ccccc2)c2nc3ccccc3nc2n1Cc1ccco1 returned Dicer processing -5.2.
Fc1ccccc1CCNCc1ccc2c(c1)OCO2 was read as Dicer processing 1.5.
`Cc1cc(C(C)(C)c2ccc(O)c(C)c2)ccc1O` gave Dicer processing 1.3.

Bioassay records as filed in PubChem.
